From PubChem BioAssay
The source made the active and inactive calls.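 How the source made its calls: active means viability loss from added drug above about 55%, and viability with drug at most 40%, in both replicates (limit read from the data, passing the limit was not always enough); inconclusive means both conditions met in only one replicate; inactive means neither replicate meets both conditions.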

Assay: MRP1 drug-resistance reversers in H69AR cells – cell-based, doxorubicin co-treatment, pilot screen (AID 601)
Conditions: H69AR cells + 2 uM doxorubicin, CellTiter-Glo, 72 h; at 10 µM; stronger effect = higher value

SMILES | differential viability (reversal)
COCCCN1C(=O)C(O)=C(C(=O)c2ccco2)C1c1ccc(Br)cc1 (centres undefined) | 10.2% (inactive)
Cc1cccc(N2C(=O)CC(N3CCN(Cc4ccc(Cl)cc4)CC3)C2=O)c1 (centres undefined) | 12.2% (inactive)
CS(=O)(=O)N(CC(=O)Nc1ccc2c(c1)OCCO2)Cc1ccccc1 | 12.3% (inactive)
O=C(O)CC1SC(=Nc2cccc(C(F)(F)F)c2)NC1=O (centres undefined) | 9.34% (inactive)
CCOC(=O)Nc1sc(=S)n(C)c1C | 3.1% (inactive)
CCCn1nc(NS(=O)(=O)c2ccccc2)c2cc3ccccc3nc21 | 25% (inactive)
COc1ccc2[nH]c(=O)c(CN(Cc3cccs3)S(=O)(=O)c3cccc4nsnc34)cc2c1 | -0.125% (inactive)
CC(C)C(c1nnnn1CC1CCCO1)N1CCN(Cc2ccc3c(c2)OCO3)CC1 (centres undefined) | 4.93% (inactive)
COc1cc2c(cc1NC(=O)CN1CCN(S(=O)(=O)c3ccc(F)cc3)CC1)oc1ccccc12 | 1.29% (inactive)
CCCn1c2c(c(O)c(C(=O)Nc3ccc(C)cn3)c1=O)CCCC2 | -9.88% (inactive)
O=S(=O)(Nc1cccnc1)c1cc(Cl)ccc1Cl | -4.94% (inactive)
CCN(CC(=O)Nc1ccc(S(N)(=O)=O)cc1)S(=O)(=O)c1cc(C)ccc1OC | 14.4% (inactive)
O=S(=O)(NCC(c1cccnc1)N1CCN(c2ccccc2)CC1)c1cc(F)ccc1F (centres undefined) | -8.3% (inactive)
Cc1ccc2oc(C(=O)Nc3c(C)n(C)n(-c4ccccc4)c3=O)c(C)c2c1 | 20.3% (inactive)
C/C=C/c1ccc(OCCn2cncn2)c(OC)c1 | 1.09% (inactive)
Cc1ccnc(SCCn2c(N3CCCCC3)nc3c2c(=O)n(C)c(=O)n3C)n1 | 3% (inactive)
CCN(CC)S(=O)(=O)c1ccc(NC2c3ccccc3C(=O)N2CCN2CCOCC2)cc1 (centres undefined) | 10.8% (inactive)
CCC(=O)OCCn1c(=O)c2cc3c(=O)n(CCOC(=O)CC)c(=O)c3cc2c1=O | -3.94% (inactive)
Cc1cc(Br)ccc1NC(=O)CCN1C(=O)c2ccncc2C1=O | 3.85% (inactive)
Cc1cc(C(=O)O)ccc1-n1c(C)ccc1C | 1.35% (inactive)
Cc1nn(-c2ccc(F)cc2)c2sc(C(=O)OCC(=O)N3CCC(C)CC3)cc12 | 9.16% (inactive)
CCOCCCNC(=O)C1CCN(C(=O)Nc2ccc(Cl)cc2)CC1 | 10.9% (inactive)
CCOc1ccccc1NC(=O)CN(c1ccc(C)cc1)S(=O)(=O)c1c(C)noc1C | -9.07% (inactive)
CC(C)(CO)NC(=O)CCCOc1ccc(Cl)cc1Cl | 19% (inactive)

Same assay, conditions: H69AR cells + 2 uM doxorubicin, CellTiter-Glo, 72 h; measured here: viability with 2 uM doxorubicin; at 10 µM; stronger effect = lower value

SMILES | viability [%]
CN=C1CC(C)(C)CC(=O)/C1=C(/O)CCC(=O)NC | 92.1
CC(C)(C)NC(=O)Cn1nnc(-c2cccs2)n1 | 79.1
Nc1nnc(SCC(=O)N2CCc3ccccc32)n1-c1ccccc1 | 94.5
O=C(CSc1ncnc2c1oc1ccccc12)Nc1ccccc1F | 83.1
O=C(Nc1cccc(C(F)(F)F)c1)c1cccnc1N1CCCC1 | 102
Cc1cc(C(F)(F)F)nn1Cc1ccc(C(=O)NCc2ccco2)o1 | 89.5
O=C(C1CCCN(S(=O)(=O)c2cccnc2)C1)N1CCN(c2ccccn2)CC1 (centres undefined) | 90.3
O=C(CCn1c(=S)[nH]c2cc3c(cc2c1=O)OCO3)N1CCN(C2CCCCC2)CC1 | 92.8
CC(C)CC(=O)CN1C(=O)C2(OCCO2)c2ccccc21 | 95.8
CNC(=O)CN(C#N)c1nc(N(C)C)nc(N(C)C)n1 | 90.2
O=C(Oc1ccc2c(c1)CCC2)N1CCOCC1 | 88.9
CCCn1c(N2CCN(CC(=O)Nc3ccc4c(c3)OCCO4)CC2)nc2ccccc21 | 88.3
COCc1ccccc1Cn1cnc2c1c(=O)n(C)c(=O)n2C | 92.7
O=C(Nc1ccc(N2CCOCC2)cc1)c1cc2ccccc2o1 | 82.6
COc1ccc(N2C(=O)CC(NC3CC3)C2=O)cc1 (centres undefined) | 90.5
COc1cccc(C(=O)NCc2nnc(SCC(=O)Nc3nccs3)n2-c2ccccc2)c1 | 101
COCCCN1C(=O)C(O)=C(C(=O)c2ccco2)C1c1ccc(Br)cc1 (centres undefined) | 87.4
Cc1cccc(N2C(=O)CC(N3CCN(Cc4ccc(Cl)cc4)CC3)C2=O)c1 (centres undefined) | 86.9
CS(=O)(=O)N(CC(=O)Nc1ccc2c(c1)OCCO2)Cc1ccccc1 | 87.2
O=C(O)CC1SC(=Nc2cccc(C(F)(F)F)c2)NC1=O (centres undefined) | 93.2

SMILES | viability [%]
CCOC(=O)Nc1sc(=S)n(C)c1C | 94.9
CCCn1nc(NS(=O)(=O)c2ccccc2)c2cc3ccccc3nc21 | 94.9
COc1ccc2[nH]c(=O)c(CN(Cc3cccs3)S(=O)(=O)c3cccc4nsnc34)cc2c1 | 5.45
CC(C)C(c1nnnn1CC1CCCO1)N1CCN(Cc2ccc3c(c2)OCO3)CC1 (centres undefined) | 90.3
COc1cc2c(cc1NC(=O)CN1CCN(S(=O)(=O)c3ccc(F)cc3)CC1)oc1ccccc12 | 94.4
CCCn1c2c(c(O)c(C(=O)Nc3ccc(C)cn3)c1=O)CCCC2 | 97.9
O=S(=O)(Nc1cccnc1)c1cc(Cl)ccc1Cl | 87.7
CCN(CC(=O)Nc1ccc(S(N)(=O)=O)cc1)S(=O)(=O)c1cc(C)ccc1OC | 99.2
O=S(=O)(NCC(c1cccnc1)N1CCN(c2ccccc2)CC1)c1cc(F)ccc1F (centres undefined) | 94.7
Cc1ccc2oc(C(=O)Nc3c(C)n(C)n(-c4ccccc4)c3=O)c(C)c2c1 | 83.6
C/C=C/c1ccc(OCCn2cncn2)c(OC)c1 | 88.7
Cc1ccnc(SCCn2c(N3CCCCC3)nc3c2c(=O)n(C)c(=O)n3C)n1 | 88.2
CCN(CC)S(=O)(=O)c1ccc(NC2c3ccccc3C(=O)N2CCN2CCOCC2)cc1 (centres undefined) | 76.2
CCC(=O)OCCn1c(=O)c2cc3c(=O)n(CCOC(=O)CC)c(=O)c3cc2c1=O | 91.1
Cc1cc(Br)ccc1NC(=O)CCN1C(=O)c2ccncc2C1=O | 91.7
Cc1cc(C(=O)O)ccc1-n1c(C)ccc1C | 91.8
Cc1nn(-c2ccc(F)cc2)c2sc(C(=O)OCC(=O)N3CCC(C)CC3)cc12 | 92.6
CCOCCCNC(=O)C1CCN(C(=O)Nc2ccc(Cl)cc2)CC1 | 90.8
CCOc1ccccc1NC(=O)CN(c1ccc(C)cc1)S(=O)(=O)c1c(C)noc1C | 90.1
CC(C)(CO)NC(=O)CCCOc1ccc(Cl)cc1Cl | 79.2
